Reference: PubChem BioAssay AID449762 (Southern Research Specialized Biocontainment Screening …, 2010)
Out of some 330,000 compounds screened, about 1,900 (0.58%) were called active. Another 4% or so got no clear call; they are omitted. A selection follows. Potency and affinity values are given separately. A number with no mark means an inactive call. No stated cut-off is given here; in the data, inconclusive means inhibition above about 70% without an active follow-up result; inactive means below that.

Experiment: M. tuberculosis growth inhibition, HTS (AID 449762);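 further: bacterial growth assessed after seven days of incubation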
Settings: M. tuberculosis H37Rv growth inhibition, 7H9 media; at 25 µM; hits give high values

SMILES	inhibition
O=C(O)CNC(=S)NCc1ccccc1	-1.14%
CCOC(=O)c1[nH]c2cc(OC)c(OC)cc2c1NC(=O)CN1CCN(c2ccc(OC)cc2)C(C)C1 (stereo unspecified)	-2.17%
COC(=O)c1[nH]c2cccc(OC)c2c1NC(=O)CN1CCN(c2cccc(OC)c2)C(C)C1 (stereo unspecified)	52.6%
O=C(c1cc2ccccc2oc1=O)N1CCN(Cc2ccc3c(c2)OCO3)CC1	-3.79%
C=C(c1ccccc1O)n1ccnc1	0.25%
Cc1cccc(C(=O)NNC(=O)c2cccc(C)c2)c1	-16.6%
Cc1cccc(C(=O)NNC(=O)c2ccccc2)c1	-6.62%
O=C(COc1ccccc1)NNC(=S)NC(=O)c1ccccc1	56.3%
O=C(COc1ccccc1)NNC(=S)NC(=O)c1ccc(Cl)cc1Cl	55.5%
O=C(c1cc(Br)c(Br)s1)N1CCN(C/C=C/c2ccccc2)CC1	-4.13%
OCCOCCn1c(C2CCCN2c2nc(-c3ccc(F)cc3)cs2)nc2cc(C(F)(F)F)ccc21 (stereo unspecified)	2.16%
CCOc1ccc(-n2nnc3c(=O)n(C/C=C/c4ccccc4)cnc32)cc1	-10.8%
CC(=O)Nc1ccc(C(=O)CN2C(=O)NC3(CCCCCC3)C2=O)c(F)c1	-9.64%
CC(C)c1ccc(OC(=O)c2cccc(S(=O)(=O)N3CCN(C)CC3)c2)cc1	10.8%
CC1(C)N=C(N)N=C(N)N1c1cccc(CN)c1	-3.4%
Brc1ccc2ncc(Br)cc2c1	2.82%
Nc1ccc(Br)cc1Br	-6.59%
COC(=O)C1CCN(C(=O)/C=C/c2ccccc2)CC1	-5.05%
Cc1nn(Cc2ccccc2)c(C)c1CNC(=O)[C@H](C)N=C1NS(=O)(=O)c2ccccc21	6.6%
Cc1cccc(-n2cc(CNCCN3CCOC3=O)c(-c3cccc(F)c3)n2)c1	1.99%
O=C1CC2(CCCCC2)Oc2ccc(F)cc21	-0.1%

SMILES	inhibition
NC(N)=N/N=C/c1ccccc1	-2.68%
CCN(Cc1ccccc1)c1ccc(/C=N/N2CCOCC2)cc1	11.3%
CCN(Cc1ccccc1)c1ccc(/C=N/NC(=S)NC(C)C)cc1	10.7%
NC(N)=N/N=C/c1ccc(Br)cc1	10.5%
COc1ccc(-c2oc3cccnc3c2C#CCO)cc1	5.48%
CC(=O)N/C(=C\c1ccccc1)C(=O)N1CCOCC1	-6.38%
CN(C)CCCN1c2ccc([N+](=O)[O-])cc2CCc2cc([N+](=O)[O-])ccc21	-1.94%
COc1cc(/C=C/c2cccc[n+]2C)ccc1OCC(=O)Nc1ccccc1C	-9.56%
CCOc1cc(/C=C\[N+](=O)[O-])ccc1OCC(=O)N1CCOCC1	3.95%
COc1cccc(C(=O)c2c[nH]c(C(=O)NCCCN(C)C)c2)c1	-4.05%
COCCn1c(CN2CCN(C(=O)c3ccco3)CC2)nc2c1c(=O)n(C)c(=O)n2C	13%
CC(=O)c1ccc(OC(=O)COc2ccccc2)cc1	-5.04%
NS(=O)(=O)c1ccc(NC(=O)CSc2ncnc3ccccc23)cc1	0.11%
CC(Sc1nnc(NC2CC2)s1)C(=O)Nc1ccc(S(N)(=O)=O)cc1 (stereo unspecified)	8.95%
O=C(CSc1nnc(NC2CCCCC2)s1)Nc1ccc2c(c1)C(=O)c1ccccc1C2=O	4.12%
CCN1CCN(c2nc3c(c(=O)[nH]c(=O)n3C)n2CCCc2ccccc2)CC1	-0.19%
COc1cc(C(C)=O)ccc1OCC(O)CN1CCN(S(=O)(=O)c2ccccc2)CC1 (stereo unspecified)	-10.5%
C#CCSc1nc(C)cc(C(=O)OCC)c1C#N	1.67%
CCOC(=O)c1cc(C)nc(SC)c1C#N	6.64%
CCOC(=O)[C@@H]1[C@H]2COc3ccc(Br)cc3[C@@H]2N2C(=O)N(c3ccc(C)cc3)C(=O)[C@@]12C	-3.24%
CN(Cc1cnn(C)c1)C(=O)CC1C(=O)NCCN1Cc1cccc(Oc2ccccc2)c1 (stereo unspecified)	3.24%

SMILES	inhibition
Cc1sc2nc(C(C)C)nc(SCC(=O)NC3CC3)c2c1C	0.27%
Cc1c(C(=O)CN2CCCC(C)(C)C2)c2ccccc2n1C	5.6%
COc1cc(CNCCCN2CCOCC2)ccc1OCC(=O)Nc1cccc(C(F)(F)F)c1	0.14%
CCOc1cc(CNCCCN2CCOCC2)ccc1OCC(=O)Nc1cccc2ccccc12	6.81%
Cc1ccc(S(=O)(=O)N2CCOCC2)c(C)c1NS(C)(=O)=O	-0.81%
CCN(C(=O)COc1cc(OC)ccc1C(C)=O)C1CCS(=O)(=O)C1 (stereo unspecified)	0.77%
CCc1noc(C)c1C(=O)NNC(=O)COc1cc(C)ccc1C	0.9%
Cc1ccc(NC(=O)CCS(=O)(=O)c2cccc3nonc23)cc1	13.6%
CCc1cccc(NC(=O)CCS(=O)(=O)c2cccc3nonc23)c1	57.8%
O=c1c(/C=N/OCc2ccc(Cl)cc2Cl)c[nH]n1-c1cccc(Cl)n1	34.5%
O=c1c(C=Nc2ccc(Cl)cc2)c[nH]n1-c1cccc(Cl)n1	0.34%
Cc1nc2c(C(F)(F)F)cccc2c2c1CCS2	0.87%
Cc1cccc(NC(=O)C2CCCN(S(=O)(=O)c3c(C)nn(C)c3C)C2)c1 (stereo unspecified)	-8.6%
O=Cc1ccccc1OS(=O)(=O)c1ccccc1	-6.41%
O=C(Nc1ccccc1)c1ccccc1OS(=O)(=O)c1ccccc1	0.76%
C/C(=N\NC(=O)CN(c1ccccc1)S(C)(=O)=O)c1ccccc1O	-3.69%
Cc1cc(OC(C)C(=O)NCC2CCCO2)cc(C)c1Cl (stereo unspecified)	11.1%
CCn1cnc2sc(C(=O)N3CCN(c4ccc(OC)cc4)CC3)c(C)c2c1=O	-8.96%
CCn1cnc2sc(C(=O)O)c(C)c2c1=O	-6.99%
